The supplement of paper PMC6089552
Hit rate of the full screen: of about 3,200 compounds, about 300 (9.4%) showed activity. Only a selection was taken, and actives are over-represented in it overall.

Test system: A673/TR/shEF
Assay: cell viability (LOESS-normalised, relative to median of negative controls) (log2 ratio); higher = more viable cells (less compound effect), active = hit call of the paper (over 3 MAD below the median)
Details: treatment time: 72 h
How it was run: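 Doxycycline, present or absent from 24 h before compounds, was used to induce EWS-FLI1 shRNA knockdown in A673/TR/shEF Ewing sarcoma cells at 1,500 per well in 384-well plates. Cells then received library compounds at two or more concentrations, or DMSO controls, for three days. Viability was measured by CellTiter-Glo luminescence on an Envision reader, and per-plate LOESS correction, division by the negative-control median and log2 transformation followed.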

[1] = 0.25 µM, library screen: screen1, EWS-FLI1 expression: high (no doxycycline)
[2] = 0.25 µM, library screen: screen1, EWS-FLI1 expression: low (doxycycline-induced shRNA knockdown)
[3] = 2.5 µM, library screen: screen1, EWS-FLI1 expression: high (no doxycycline)
[4] = 2.5 µM, library screen: screen1, EWS-FLI1 expression: low (doxycycline-induced shRNA knockdown)
[5] = 0.25 µM, library screen: screen2, EWS-FLI1 expression: high (no doxycycline)
[6] = 0.25 µM, library screen: screen2, EWS-FLI1 expression: low (doxycycline-induced shRNA knockdown)
[7] = 2.5 µM, library screen: screen2, EWS-FLI1 expression: high (no doxycycline)
[8] = 2.5 µM, library screen: screen2, EWS-FLI1 expression: low (doxycycline-induced shRNA knockdown)
[9] = 0.025 µM, library screen: screen2, EWS-FLI1 expression: high (no doxycycline)
[10] = 0.025 µM, library screen: screen2, EWS-FLI1 expression: low (doxycycline-induced shRNA knockdown)
[11] = 25 µM, library screen: screen2, EWS-FLI1 expression: high (no doxycycline)
[12] = 25 µM, library screen: screen2, EWS-FLI1 expression: low (doxycycline-induced shRNA knockdown)

Measured: cell viability (log2)

CCCCOC(=O)c1ccccc1C(=O)OCc1ccccc1
inactive: [1] 0.109 | [2] 0.0867 | [3] 0.0605 | [4] 0.00546

C[C@@H]1c2cc(O)c(O)cc2CCN1C
inactive: [5] 0.203 | [6] 0.114 | [7] 0.129 | [8] 0.102

C[N+]1(C)C2CC(OC(=O)C(CO)c3ccccc3)CC1C1OC12 (stereo not given)
inactive: [1] 0.0929 | [2] 0.0137 | [3] 0.182 | [4] 0.0439

CC(C)(C)c1cc(C=C(C#N)C#N)cc(C(C)(C)C)c1O
active: [3] -1.1 | 25 µM, library screen: screen1, EWS-FLI1 expression: high (no doxycycline) -3.7 | 25 µM, library screen: screen1, EWS-FLI1 expression: low (doxycycline-induced shRNA knockdown) -2.45
inactive: 0.025 µM, library screen: screen1, EWS-FLI1 expression: high (no doxycycline) 0.176 | 0.025 µM, library screen: screen1, EWS-FLI1 expression: low (doxycycline-induced shRNA knockdown) 0.0512 | [1] 0.092 | [2] 0.0707 | [5] 0.104 | [6] 0.0526 | [4] -0.0795 | [7] 0.0132 | [8] 0.112

CCC1C2CC3[C@@H]4N(C)c5ccccc5[C@]45CC(C2[C@H]5O)N3[C@@H]1O (stereo not given in full)
inactive: [1] 0.014 | [2] -0.00944 | [3] 0.104 | [4] 0.0619

CCC(=O)Nc1ccc(Cl)c(Cl)c1
inactive: [1] 0.114 | [2] -0.0209 | [3] 0.0655 | [4] 0.0703

NCC(=O)c1ccccc1
inactive: [1] 0.0631 | [2] 0.0462 | [3] 0.0615 | [4] -0.00509

CC(=O)[O][Hg][c]1ccccc1
inactive: [2] -0.147
active: [1] -0.557 | [3] -2.86 | [4] -2.46

CCCN1CCCC2Cc3[nH]ncc3CC21 (stereo not given)
inactive: [5] 0.135 | [6] 0.086 | [7] 0.231 | [8] 0.107

C[C@@H]1C[C@@H]([C@H](O)CC2CC(=O)NC(=O)C2)C(=O)[C@@H](C)C1
active: [3] -0.514 | [4] -0.278 | [7] -0.922 | [8] -0.399 | [11] -2.23 | [12] -1.54
inactive: [9] 0.156 | [10] 0.119 | [1] 0.141 | [2] 0.0197 | [5] 0.0548 | [6] 0.0334

COc1ccc(CN2CCN(Cc3cccc(OC)c3)CC2)cc1
inactive: [1] -9.1e-05 | [2] 0.123 | [3] 0.136 | [4] 0.0992

ClC(Cl)=C(c1ccc(Cl)cc1)c1ccc(Cl)cc1
inactive: [1] 0.0882 | [2] 0.047 | [3] 0.0599 | [4] 0.0669

CC[C@H]1CN2CC[C@H]1C[C@@H]2[C@@H](O)c1ccnc2ccc(OC)cc12
inactive: [1] 0.074 | [2] 0.121 | [3] 0.133 | [4] 0.0925

COc1cc(C[C@@H](C)N)c(OC)cc1I
inactive: [5] 0.178 | [6] 0.0876 | [7] 0.142 | [8] 0.145

CCCC1CCCCN1 (stereo not given)
inactive: [1] 0.115 | [2] 0.153 | [3] 0.172 | [4] 0.128

CC(Cc1ccc(O)cc1)NCC(O)c1cc(O)cc(O)c1 (stereo not given)
inactive: [1] 0.143 | [2] 0.0538 | [5] 0.23 | [6] 0.0381 | [3] 0.142 | [4] 0.063 | [7] 0.166 | [8] 0.00325

CCCCCCCCCCCCCC(=O)O[C@@H]1[C@@H](C)[C@@]2(O)[C@@H](C=C(CO)C[C@]3(O)C(=O)C(C)=C[C@@H]23)[C@@H]2C(C)(C)[C@]12OC(C)=O
active: [5] -0.184 | [6] -0.159 | [7] -0.478 | [8] -0.292

Oc1ccc2c3c1O[C@H]1c4[nH]c5ccccc5c4C[C@@]4(O)C(C2)N(CC2CC2)CCC314 (stereo not given in full)
inactive: [5] 0.0893 | [6] 0.051 | [7] 0.0722 | [8] 0.0157

C[C@]12CCC3C(CC[C@H]4C[C@H](O)CC[C@]34C)C1CC[C@@H]2C(=O)CO (stereo not given in full)
inactive: [5] 0.139 | [6] 0.0931 | [7] 0.0348 | [8] 0.0492

ClC1=C(Cl)C2(Cl)C3C(Cl)C(Cl)CC3C1(Cl)C2(Cl)Cl (stereo not given)
inactive: [1] 0.143 | [2] 0.19 | [3] 0.185 | [4] 0.0908

CC(N)C(O)c1ccc(O)c(O)c1 (stereo not given)
inactive: [1] 0.119 | [2] 0.0592 | [3] 0.146 | [4] 0.151

C#CCN[C@H](C)Cc1ccccc1
inactive: [5] 0.265 | [6] 0.101 | [7] 0.0823 | [8] 0.137

COc1cc2c(cc1OC)-c1c(oc3c4c(ccc3c1=O)OC(C(C)C)C4)CO2 (stereo not given)
inactive: [1] 0.0422 | [2] 0.0484 | [3] 0.122 | [4] 0.0221

COc1cc2c(cc1OC)[C@@H]1C(=O)c3ccc4oc(C(C)C)cc4c3O[C@@H]1CO2
inactive: [1] 0.0223 | [2] 0.0518 | [4] -0.129
active: [3] -0.307

C=C(C)[C@H]1Cc2c(ccc3c(=O)c4c(oc23)COc2cc(OC)c(OC)cc2-4)O1
inactive: [1] 0.0952 | [2] -0.0101 | [3] 0.0848 | [4] -0.0847

COc1cc2c(cc1OC)[C@H]1C(=O)c3ccc4c(c3O[C@H]1CO2)C[C@@H](C(C)C)O4
active: [1] -1.56 | [2] -0.67 | [3] -2.2 | [4] -0.747

COc1cc2c(cc1OC)C1C(=O)c3ccc(O)c(CC=C(C)C)c3OC1CO2 (stereo not given)
inactive: [1] 0.0263 | [2] 0.0494 | [3] 0.046 | [4] 0.0598

C=C(C)[C@H]1Cc2c(ccc3c2O[C@@H]2COc4cc(OC)c(OC)cc4[C@@H]2C3=O)O1
inactive: [9] 0.0593 | [10] 0.0961
active: [1] -1.71 | [2] -0.663 | [5] -0.962 | [6] -0.539 | [3] -2.87 | [4] -1.24 | [7] -2.41 | [8] -0.955 | [11] -3.79 | [12] -1.03

CCOP(=S)(OCC)SCn1c(=O)oc2cc(Cl)ccc21
inactive: [1] 0.0867 | [2] 0.153 | [3] 0.166 | [4] 0.163

CCOCN(C(=O)CCl)c1c(C)cccc1CC
inactive: [1] 0.105 | [2] 0.0121 | [3] 0.0903 | [4] -0.17

CC(=O)O[C@@H]1C2CC[C@@H]3C1(C[C@@H](O)[C@@]1(O)[C@@H](C[C@H](O)C1(C)C)[C@]3(C)O)C[C@@]2(C)O (stereo not given in full)
inactive: [1] 0.0646 | [2] 0.00107 | [3] 0.0644 | [4] 0.0594

COc1cc2occc2c2oc(=O)ccc12
inactive: [1] 0.133 | [2] -0.00777 | [3] 0.146 | [4] 0.0199

CCOC(=O)CC(SP(=S)(OC)OC)C(=O)OCC (stereo not given)
inactive: [1] 0.0518 | [2] 0.0626 | [3] 0.101 | [4] 0.14

CN[C@@H]1[C@@H](O)[C@@H](O[C@@H]2[C@@H](O)[C@H](O[C@H]3O[C@H](CN)CC[C@H]3N)[C@@H](N)C[C@H]2N)OC[C@]1(C)O
inactive: [1] 0.0502 | [2] -0.0312 | [3] 0.184 | [4] 0.0476

CC1(C)C2CC(=O)[C@]3(C)C(CC[C@@]4(C)[C@H](c5ccoc5)OC(=O)[C@H]5O[C@]543)[C@@]2(C)C=C[C@@H]1O (stereo not given in full)
inactive: [1] 0.0868 | [2] 0.0799 | [3] 0.177 | [4] 0.105

Oc1cc2c(cc1O)[C@H]1c3ccccc3CN[C@@H]1CC2
inactive: [5] 0.0852 | [6] -0.0099 | [7] 0.117 | [8] 0.00998

CC(C)N(CCC(C(N)=O)(c1ccccc1)c1ccccn1)C(C)C (stereo not given)
inactive: [1] 0.118 | [2] 0.068 | [5] 0.102 | [6] 0.0965 | [3] 0.167 | [4] 0.146 | [7] 0.0737 | [8] 0.0918

O=S1OCC2C(CO1)C1(Cl)C(Cl)=C(Cl)C2(Cl)C1(Cl)Cl (stereo not given)
inactive: [1] 0.126 | [2] 0.0993 | [3] 0.0998 | [4] -2.97

COc1ccc(CCN)cc1O
inactive: [5] 0.19 | [6] 0.105 | [7] 0.0411 | [8] 0.0823

CC1(C)C2C[C@@H](O)[C@]3(C)C(CC[C@@]4(C)[C@H](c5ccoc5)OC(=O)[C@H]5O[C@]543)[C@@]2(C)[C@@H](O)C[C@H]1O (stereo not given in full)
inactive: [1] 0.0675 | [2] 0.0959 | [3] 0.135 | [4] 0.0584

C[N+]1(C)[C@H]2CC(OC(=O)C(CO)c3ccccc3)C[C@H]1[C@H]1O[C@H]12 (stereo not given in full)
inactive: [5] 0.258 | [6] 0.0872 | [7] 0.133 | [8] -0.00973

CO[C@H]1[C@H](O)[C@H](O[C@H]2CC[C@@]3(C=O)[C@H](CC[C@@H]4[C@@H]3CC[C@]3(C)[C@@H](C5=CC(=O)OC5)CC[C@]43O)C2)O[C@@H](C)[C@@H]1O
active: [1] -3.17 | [2] -3.22 | [3] -3.52 | [4] -4.22

CO[C@H]1[C@H](O)[C@H](O[C@H]2CC[C@@]3(C)[C@H](CC[C@@H]4[C@@H]3CC[C@]3(C)[C@@H](C5=CC(=O)OC5)CC[C@]43O)C2)O[C@@H](C)[C@@H]1O
active: [3] -4.02 | [4] -4.27
inactive: [1] 0.0843 | [2] 0.064

C[C@@H]1[C@H](O)[C@@H](C)/C=C/C=C/CC/C=C/C=C/C=C/C=C/C(O[C@H]2O[C@H](C)[C@@H](O)[C@H](N)[C@@H]2O)CC2O[C@](O)(CC(O)C(O)CCC(O)CC(O)CC(O)CC(=O)O[C@H]1C)CC(O)C2C(=O)O (stereo not given in full)
inactive: 0.103 µM, library screen: screen3, EWS-FLI1 expression: high (no doxycycline) 0.0278 | 0.103 µM, library screen: screen3, EWS-FLI1 expression: low (doxycycline-induced shRNA knockdown) 0.00627 | [1] 0.0655 | [2] 0.0679 | 0.308 µM, library screen: screen3, EWS-FLI1 expression: high (no doxycycline) 0.00683 | 0.308 µM, library screen: screen3, EWS-FLI1 expression: low (doxycycline-induced shRNA knockdown) 0.0137 | 0.926 µM, library screen: screen3, EWS-FLI1 expression: high (no doxycycline) 0.00828 | 0.926 µM, library screen: screen3, EWS-FLI1 expression: low (doxycycline-induced shRNA knockdown) 0.0539 | [3] 0.133 | [4] 0.104 | 2.8 µM, library screen: screen3, EWS-FLI1 expression: high (no doxycycline) -0.00919 | 2.8 µM, library screen: screen3, EWS-FLI1 expression: low (doxycycline-induced shRNA knockdown) 0.0174 | 8.3 µM, library screen: screen3, EWS-FLI1 expression: high (no doxycycline) 0.0134 | 8.3 µM, library screen: screen3, EWS-FLI1 expression: low (doxycycline-induced shRNA knockdown) 0.0644 | 25 µM, library screen: screen3, EWS-FLI1 expression: high (no doxycycline) 0.0075 | 25 µM, library screen: screen3, EWS-FLI1 expression: low (doxycycline-induced shRNA knockdown) 0.0194
